# Publication PMC5540273 (PLoS ONE, 2017)
# Where “and” joins values, the source holds several entries; their conditions need not be identical. Equal entries are not always repeated. Where two headings read alike, the source gives them in different places.
# Key:
# Details in all cases: concentration: 1 μM, replicates: in singlicate, n = 1
# p38-beta = tested on: T1, p38-beta
# T1 construct: gene MAPK11
# p38-delta = tested on: p38-delta
# p38-gamma = tested on: T2, p38-gamma
# T2 construct: gene MAPK12
# 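Further: KINOMEscan kinase panel screen.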
smiles,measurement,setting,value
COc1ccc(-c2nc3n(c2-c2ccncc2)CCC3)cc1 [SKF-104493],%Inh,p38-beta; 1 µM,33% and 40%
same,%Inh,p38-delta; 1 µM,5% and 43%
same,%Inh,p38-gamma; 1 µM,21% and 8%
Cc1cccc(-c2nc(Nc3ccc4[nH]nnc4c3)c3ccccc3n2)n1 [GW867587],%Inh,p38-beta,0%
same,%Inh,p38-delta,0%
same,%Inh,p38-gamma,0%
CS(=O)(=O)CCNCc1ccc(-c2ccc3ncnc(Nc4ccc(OCc5ccccc5)c(Cl)c4)c3c2)o1.Cl [GW574783],%Inh,p38-beta,0%
same,%Inh,p38-delta,21%
same,%Inh,p38-gamma,0%
O=c1cc(N2CCOCC2)nc2n(Cc3cccc(Cl)c3)ccn12 [GSK2296823],%Inh,p38-beta,0%
same,%Inh,p38-delta,38%
same,%Inh,p38-gamma,56%
Clc1ccc(-c2cc(-c3c[nH]nc3-c3ccccn3)ccn2)cc1 [GW681251],%Inh,p38-beta,0%
same,%Inh,p38-delta,25%
same,%Inh,p38-gamma,0%
CC(=O)Nc1n[nH]c2ncc(-c3ccccc3)cc12 [SB-548492],%Inh,p38-beta,11%
same,%Inh,p38-delta,3%
same,%Inh,p38-gamma,20%
Nc1nc(-c2ccccn2)c(-c2ccnc3ccccc23)s1 [GW548057],%Inh,p38-beta,0%
same,%Inh,p38-delta,29%
same,%Inh,p38-gamma,0%
FC(F)(F)c1cc(Nc2nccc(-c3c(-c4ccc(Cl)cc4)nn4ncccc34)n2)ccc1Cl [GW829351],%Inh,p38-beta,0%
same,%Inh,p38-delta,0%
same,%Inh,p38-gamma,0%
Fc1cccc(COc2ccc(Nc3ncnc4nn5ccccc5c34)cc2Cl)c1 [GW689066],%Inh,p38-beta,0%
same,%Inh,p38-delta,25%
same,%Inh,p38-gamma,0%
Cl.Fc1ccccc1COc1ccc(Nc2ncnc3ccc(-c4nnc(C(F)(F)F)o4)cc23)cc1Cl [GW424170],%Inh,p38-beta,0%
same,%Inh,p38-delta,29%
same,%Inh,p38-gamma,17%
N#Cc1ccc(Oc2ccc(Nc3ncnc4cc[nH]c34)cc2Cl)cc1,%Inh,p38-beta,14%
same,%Inh,p38-delta,3%
same,%Inh,p38-gamma,10%
FC(F)(F)c1ccc(-c2nn3ncccc3c2-c2ccnc(Nc3cccc(C(F)(F)F)c3)n2)cc1 [GW828205],%Inh,p38-beta,0%
same,%Inh,p38-delta,3%
same,%Inh,p38-gamma,41%
COc1ccc(NC(=O)Nc2ccc(C)c(-c3ccc(C(=O)Nc4ccncc4)cc3)c2)cc1 [GSK1398475],%Inh,p38-beta,0%
same,%Inh,p38-delta,37%
same,%Inh,p38-gamma,0%
Cl.c1ccc(Cn2ccc3cc(Nc4ncnc5ccccc45)ccc32)cc1 [GW275568],%Inh,p38-beta,0%
same,%Inh,p38-delta,30%
same,%Inh,p38-gamma,8%
Fc1ccc(Nc2nccc(-c3c(-c4ccc(Cl)cc4)nn4ncccc34)n2)cc1F [GW829058],%Inh,p38-beta,19%
same,%Inh,p38-delta,4%
same,%Inh,p38-gamma,37%
Cl.O=S(=O)(c1cccc(F)c1)c1ccc(Nc2ncnc3cc(Br)sc23)cc1Cl [GSK306886],%Inh,p38-beta,0%
same,%Inh,p38-delta,26%
same,%Inh,p38-gamma,8%
Cl.Cl.c1ccc(-c2cc3ccncc3cc2OC2CCNCC2)cc1 [GSK1122999],%Inh,p38-beta,0%
same,%Inh,p38-delta,44%
same,%Inh,p38-gamma,40%
CCc1nc(-c2cccc(N(C)S(=O)(=O)c3ccccc3)c2)c(-c2ccnc(Nc3ccc(N4CCN(C(C)=O)CC4)nc3)n2)s1 [GSK1645895],%Inh,p38-beta,0%
same,%Inh,p38-delta,7%
same,%Inh,p38-gamma,0%
COc1ccc(NC(=O)c2ccc(-c3cc(-c4nnc(C)o4)ccc3C)cc2)cc1 [GW595885],%Inh,p38-beta,33%
same,%Inh,p38-delta,17%
same,%Inh,p38-gamma,0%
O=C(Nc1ccccc1F)NC1CCN(c2ccnc(Nc3ccc(F)cc3)n2)C1 (centres unmarked) [GSK1379722],%Inh,p38-beta,0%
same,%Inh,p38-delta,38%
same,%Inh,p38-gamma,0%
CCc1nc(-c2cccc(C)c2)c(-c2ccnc(NC(=O)c3ccccc3)c2)s1,%Inh,p38-beta,68%
same,%Inh,p38-gamma,32%
Cc1ccc(O)cc1Nc1cc(C(F)(F)F)nc2ccc(-c3ccncc3)cc12 [GW630823],%Inh,p38-beta,0%
same,%Inh,p38-delta,7%
same,%Inh,p38-gamma,31%
COC(=O)c1c(-c2ccccc2)c2cc(Cl)ccc2c(=O)n1Cc1ccc(S(C)(=O)=O)cc1,%Inh,p38-beta,0%
same,%Inh,p38-delta,21%
same,%Inh,p38-gamma,23%
CS(=O)(=O)CCNCc1nc(-c2ccc3ncnc(Nc4ccc(OCc5cccc(F)c5)c(Cl)c4)c3c2)cs1.Cl [GW583340],%Inh,p38-beta,0%
same,%Inh,p38-delta,47%
same,%Inh,p38-gamma,0%
C[C@H]1CC[C@@H](C(=O)Nc2ccccc2)CN1c1cc(-c2ccc3c(N)n[nH]c3c2)nc(N)n1 [GSK2283293],%Inh,p38-beta,0%
same,%Inh,p38-delta,0%
same,%Inh,p38-gamma,51%
CCCc1ccc(S(=O)(=O)NC2CCN(c3ccnc(Nc4ccc(OC)cc4)n3)C2)cc1 (centres unmarked) [GSK1379737],%Inh,p38-beta,0%
same,%Inh,p38-delta,26%
same,%Inh,p38-gamma,31%
Cl.Cn1ccc(-c2cccc(Nc3ccnc4cc(-c5nccs5)ccc34)c2)n1 [GW525701],%Inh,p38-beta,0%
same,%Inh,p38-delta,23%
same,%Inh,p38-gamma,14%
